Rows were chosen to be rich in hits. Some 3.5% of all compounds tested hit in one or more screens of this group.
Pf apPOL inh: Pf-apPOL DNA polymerase inhibition; 0.25% of 210,000 active; Recombinant Pf-apPOL, molecular beacon fluorescence, 1.5 h; inhibition, % at 10 µM; AID 1794808
mHTT-CaM PPI inh: disrupts binding of mutant huntingtin to calmodulin. 3.6% of 190,000 active. inhibition, % at 15 µM. P42858. AlphaScreen His-mHTT/GST-CaM binding, luminescence
Hits are given with their value; 0 = inactive; - = no result given; ! = a repeat was not active. Rule as the data show it: active = inhibition above about 50%; inactive = the rest.

SMILES	Pf apPOL inh	mHTT-CaM PPI inh
O=c1c(-c2ccccc2)c1-c1ccccc1	0	-
OC(COc1ccc(I)cc1)Cn1cnc2ccccc21 (centres undefined)	0	86
Cc1ccc(-c2nn(-c3ccccc3)cc2C2SCC(=O)N2Cc2ccccc2)o1 (centres undefined)	0	94
COc1ccc(CCNC(=O)c2ccccc2[N+](=O)[O-])cc1OC	0	0
COc1ccc(C2Sc3ccccc3NC3=C2C(=O)c2ccccc23)cc1OC (centres undefined)	0	69
Oc1ccc2c(c1)c(-c1ccccc1)nn2-c1ccccc1	0	55
Cc1ccc(N=C2C(=O)Nc3ccc(C)c(Br)c32)cc1	0	0
CCOC(=O)COc1ccc2c(=O)c(-c3ccccc3OC)c(C)oc2c1	0	0
CCN(Cc1ccccc1)S(=O)(=O)c1ccc(C(=O)Nc2nnc(C3CC3)o2)cc1	0	72
Cc1ccc(C(=O)N2CCc3c(c(-c4nc(-c5ccccc5)no4)nn3C)C2)cc1	0	0
CC(=O)c1sc(=S)n(CCc2ccc(Cl)cc2)c1C	0	-
CC1(C)C2CCC1(C)C(OCC(O)CN1CCN(c3ccccc3F)CC1)C2 (centres undefined)	0	0
CS(=O)(=O)c1ccccc1C(=O)Nc1nnc(-c2cc(Cl)sc2Cl)o1	0	0
O=C1CCC(c2cccs2)=NN1	0	0
COc1cccc(C=Nc2ccc(NC(=O)c3cccc(Cl)c3)cc2)c1O	0	0
Nc1ccc2nc(-c3ccc(N)c(Cl)c3)[nH]c2c1	0	66
O=S(=O)(NCc1ccco1)c1ccc(C2CCCCC2)cc1	0	0
COc1ccc(C(=O)NC2CCN(c3nnc4ccc(Cl)cn34)CC2)cc1F	0	0
COc1ccc(S(=O)(=O)n2cc([N+](=O)[O-])cn2)cc1OC	0	100.0
CCNC(=O)N1CC(C(=O)NCC2CC2)CC(c2ccc(F)c(C)c2)C1 (centres undefined)	0	0
COc1ccc(/C=C/C(=O)Nc2nc3n(n2)C(c2ccccc2)C=C(c2ccccc2)N3)cc1 (centres undefined)	0	72.0
COc1ccc(/C=C/C(=O)Nc2c3c(nn2-c2ccc(C)cc2C)CSC3)cc1OC	0	0
CCCCC[C@@H](C)N1C[C@@H](COCc2ccccc2)Oc2cc(N3CC[C@@H](N(C)C)C3)ccc2S1(=O)=O	0	100.2
Cc1ccc(C2=N/C(=C\c3cccc(Br)c3)C(=O)O2)cc1[N+](=O)[O-]	0	51
COc1ccccc1NC(=O)CN1CCC(c2nc(-c3cccs3)no2)CC1	0	0
SMILES	Pf apPOL inh	mHTT-CaM PPI inh
CC(=O)Nc1cccc(N2CC(C(=O)Nc3nc4ccc(Cl)cc4s3)CC2=O)c1 (centres undefined)	0	52.5
Cc1nc(Nc2ccc(F)cn2)sc1C(=O)N1CCN(C2CCCCC2)CC1	0	0
CC(=O)N1CCc2sc(S(=O)(=O)Nc3cccc(C)c3C)cc2C1	0	0
N#Cc1cccc(C(=O)N2CCCn3nc(-c4ccc(Cl)cc4)cc3C2)c1	0	55.0
Cc1ccc(-c2nc(C3CCN(C(=O)c4ccc(C(F)(F)F)cc4)CC3)no2)cc1	0	0
CCCC1CCC2(CCCN2CCOC(=O)Nc2ccccc2)CC1 (centres undefined)	0	0
Cc1cccc(NC(=O)N2CCC3(CC2)NC(=O)c2ccccc2N3C)c1	0	0
Oc1ccc(Cl)cc1C1=NNC(c2cccs2)C1 (centres undefined)	0	51.7
COc1cc(/C=c2\sc3ncnn3c2=O)cc(OC)c1OC	0	0
COc1ccc(-n2cc(C(=O)N3CCN(c4ccc(F)cc4)CC3)c3ccccc3c2=O)cc1	0	78
COc1ccc(C2/C=C\CN(S(=O)(=O)c3ccc(C)cc3)[C@@H](C)C(=O)N2Cc2ccc(F)cc2)cc1 (some centres undefined)	0	0
O=C(CCn1nc(C(F)(F)F)c(Cl)c1C1CC1)Nc1nnc(C2CC2)s1	-	0
O=[N+]([O-])c1cc(F)c(N2CCCC2)cc1N1CCCC1	0	59
Cc1cc(C2C(C#N)=C(N)N(c3ccc(Cl)cc3[N+](=O)[O-])C3=C2C(=O)CCC3)c(C)s1 (centres undefined)	0	0
Cc1ccc(-c2nc(C(=O)NC(C)C)c3n2CCCCC3)cc1	0	0
O=C(COc1ccc(F)cc1)N1CCCC(c2ccnc(-c3ccccc3)n2)C1 (centres undefined)	0	73
COc1ccc(/C=C2/C(=O)N(c3ccc(Cl)c(Cl)c3)N=C2C)cc1[N+](=O)[O-]	0	0
CC(=O)N1CCc2sc(C(=O)NCc3cccc(Br)c3)cc2C1	0	56
COc1ccccc1N1C(=O)C=C(c2ccc(Cl)cc2)C1=O	0	0
N#Cc1ccc(NC(=O)c2cc3nc(-c4ccc5c(c4)OCO5)cc(C(F)(F)F)n3n2)cc1	0	0
CCC(C)NC(=O)c1cnn2c(C)c(Cc3cccc(Br)c3)c(C)nc12 (centres undefined)	0	74.0
Cc1ccc(N2CCN(S(=O)(=O)c3cc4c(s3)CCN(C(=O)C3CC3)C4)CC2)cc1	0	0
COc1cccc(Cn2cccc(S(=O)(=O)N3CCCCCC3)c2=O)c1	0	0

High-throughput results from PubChem.
